The campaign covered roughly 310,000 compounds. About 14,000 (4.5%) showed an effect of 50% or more. The effect is printed as a negative number. This excerpt belongs to a sample that is enriched for strong results.
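Note: peak tail current of the secondary pulse compared with the same well before compound.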

In the experiment the target is human ether-à-go-go-related gene (hERG) potassium channel (human, UniProt Q12809). Nature of the experiment: primary screen, population patch clamp on CHO cells stably expressing hERG; higher = less effect of the substance.
human ether-à-go-go-related gene (hERG) potassium channel, sequence (Q12809 whole entry, looked up): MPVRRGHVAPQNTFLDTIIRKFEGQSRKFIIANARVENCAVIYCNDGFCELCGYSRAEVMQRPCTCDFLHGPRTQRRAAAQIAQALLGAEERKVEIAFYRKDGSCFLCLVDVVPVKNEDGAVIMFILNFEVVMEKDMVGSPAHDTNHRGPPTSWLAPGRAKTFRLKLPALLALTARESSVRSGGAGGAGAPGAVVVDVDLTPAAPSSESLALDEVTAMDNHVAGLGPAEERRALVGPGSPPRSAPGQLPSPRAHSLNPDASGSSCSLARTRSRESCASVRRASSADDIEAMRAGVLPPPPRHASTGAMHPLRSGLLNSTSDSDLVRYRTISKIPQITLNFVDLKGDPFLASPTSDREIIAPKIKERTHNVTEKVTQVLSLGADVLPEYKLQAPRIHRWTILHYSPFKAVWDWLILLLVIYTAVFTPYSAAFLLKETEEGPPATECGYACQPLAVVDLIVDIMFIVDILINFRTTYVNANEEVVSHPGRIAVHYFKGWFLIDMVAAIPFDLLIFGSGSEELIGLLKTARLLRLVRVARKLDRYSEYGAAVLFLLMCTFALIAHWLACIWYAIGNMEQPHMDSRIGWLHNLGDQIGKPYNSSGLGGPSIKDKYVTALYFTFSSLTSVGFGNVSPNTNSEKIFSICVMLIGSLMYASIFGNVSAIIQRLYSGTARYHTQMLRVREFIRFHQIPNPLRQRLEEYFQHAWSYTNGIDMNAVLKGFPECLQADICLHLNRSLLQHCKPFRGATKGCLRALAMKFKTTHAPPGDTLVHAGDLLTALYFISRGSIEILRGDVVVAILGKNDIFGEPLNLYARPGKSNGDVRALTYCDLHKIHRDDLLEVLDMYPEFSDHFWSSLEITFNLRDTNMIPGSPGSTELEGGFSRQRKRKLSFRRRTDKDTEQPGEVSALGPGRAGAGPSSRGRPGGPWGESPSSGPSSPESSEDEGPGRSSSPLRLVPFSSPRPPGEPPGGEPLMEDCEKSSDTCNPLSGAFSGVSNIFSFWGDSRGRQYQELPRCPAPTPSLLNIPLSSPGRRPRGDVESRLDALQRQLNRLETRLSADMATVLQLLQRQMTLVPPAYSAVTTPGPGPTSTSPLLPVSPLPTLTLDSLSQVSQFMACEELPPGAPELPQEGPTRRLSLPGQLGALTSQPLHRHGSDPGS
Regarding `COc1ccc(-c2nn(-c3ccccc3)cc2C2CC(c3cccs3)=NN2C(=O)CCCC(=O)O)cc1` (stereo not drawn), the “hERG current change (%, negative = inhibition) at 10uM” value is given as 17.9%.
For `COc1ccc(NC(=O)C2C3C=CC4(O3)C2C(=O)N(CCN2CCCCC2C)C4C(=O)NC2CCCC(C)C2C)cc1` (stereo not drawn) the value was -22.4%; for `CC(=O)Nc1nc(COc2ccccc2)cs1`, -4.04%.
For the compound `CCOCCCNC(=S)Nc1ccc2nc(N3CCOCC3)cc(C)c2c1`, the “hERG current change (%, negative = inhibition) at 10uM” value is -7.68%.
To `Cn1cc(CC(=O)NC2CCCCC2)c2ccccc21` belongs 21.3%; to `COc1ccc(/C=C2\C(=O)c3ccccc3OC2c2ccccc2)cc1` (stereo not drawn), 7.66%.
To `CC(C)N1CCC2(CC1)N=C(c1ccc3c(c1)OCO3)CC(c1cc(Cl)ccc1O)N2` (stereo not drawn) belongs -67.1%; to `O=C(CN1CCSCC1)N/N=C/c1ccc(F)cc1F`, -6.43%.
On to `O=C(Cn1c(CO)nc2ccccc21)NCCc1ccccc1`, for which the “hERG current change (%, negative = inhibition) at 10uM” value is -3.08%.
To `O=C(NCc1ccc2c(c1)OCO2)C1CCCN(C(=O)c2ccc(Cl)cc2)C1` (stereo not drawn) belongs -34.4%; to `Nc1nc(SCc2ccc(Cl)c(Cl)c2)n[nH]1`, 10.4%; to `COc1ccc(CCNC(=O)c2cc3c(=O)n4cccc(C)c4nc3n(CC3CCCO3)c2=N)cc1` (stereo not drawn), -75.2%.
`CC(=O)c1ccccc1OCc1ccc(C(=O)c2ccccc2)cc1`: the “hERG current change (%, negative = inhibition) at 10uM” value is reported as -51.7%.
For `CCOC(=O)c1ncn2c1[C@@H]1CCNC1C(=O)c1cc(OC)ccc1-2` (stereo partly drawn) the value was -68.4%.
To `COC(=O)c1cc(C(=O)OCC(=O)NC2CCCCCCC2)cc([N+](=O)[O-])c1` belongs -7.58%.
To `Cc1cc(C)n(-c2cc(N3CCN(S(=O)(=O)c4ccc(Br)cc4)CC3)ccc2[N+](=O)[O-])n1` belongs -21.3%.
As to `CC(C)(Cc1cc(CC(C)(C)C(=O)O)cc(C(C)(C)C)c1)C(=O)O`, the “hERG current change (%, negative = inhibition) at 10uM” value was 10.4%.
As for `Cc1ccc(S(=O)(=O)NC(CC(C)C)C(=O)N2CCN(C/C=C/c3ccccc3)CC2)cc1` (stereo not drawn), the “hERG current change (%, negative = inhibition) at 10uM” value is reported as -21.3%.
On to `CCOc1cc(NC(=O)CC(C)C)c(OCC)cc1NC(=O)CCn1nnc2ccccc21`, for which the “hERG current change (%, negative = inhibition) at 10uM” value stood at 10.1%.
With `CCC(C)(C)NC(=O)C(c1ccc(OC)cc1)N(C(=O)CCC(=O)Nc1cc(C)on1)C(C)(C)C` (stereo not drawn), the “hERG current change (%, negative = inhibition) at 10uM” value was -27.1%.
For `O=C(Nc1cc(S(=O)(=O)N2CCOCC2)ccc1OCC(F)(F)F)C1=COCCO1` the value was -42.8%.
